Laboratory results: PubChem BioAssay (NCI)
The panel holds about 83,000 compounds, 20% with a hit somewhere; the sample as a whole holds those more often.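 Testing used 96-well plates and a 48-hour single-concentration exposure. Example: -40 means 40% of the starting cells died.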 Activity calls are given as the source filed them.

The compounds below were run on UO-31 renal (assay: NCI-60 one-dose screen, 48 h (100 = growth as untreated, 0 = no growth, -100 = all killed)). Settings: 10 µM.
Method: Growth inhibition of the UO-31 human tumor cell line is measured as a screen for anti-cancer activity. Cells are grown in 96 well plates and exposed to the test compound for 48 hours. Compounds are tested at a single concentration, which is 10^-5 M for most compounds. The reported endpoint is percent growth (GI% or GIPRCNT), where numbers from 0 - 100% represent growth inhibition, and numbers from -100% - 0 represent cell death. For example, a value of 40 represents 60% growth inhibition. A value of 0 means no net growth occurred over the course of the experiment. A value of -40 indicates 40% of cells at the beginning of the experiment died by the end of the experiment. A value of -100 means all cells are dead at the end of the experiment.
NCI-60 Human Tumor Cell Lines Screen was performed using the standard one-dose NCI protocol, which is described in more detail at https://dtp.cancer.gov/discovery_development/nci-60/default.htm.
Compounds with GIPRCNT values below 10 were considered active. Activity score was based on GIPRCNT using the following formula: […]
Score is 0 for GIPRCNT values of 100 or above, 50 for GIPRCNT values of 0, and 100 for GIPRCNT values of -100.

Row | Compound | growth
1 | COc1cc2oc(-c3cccc(C(=O)Nc4ccc(Cl)cc4)c3)cc(=O)c2c(OCCN)c1OC | -81.1% (active)
2 | COc1ccccc1-n1cc(C#N)c(N)c1C(=O)c1ccc(Cl)cc1Cl | 42.4% (inactive)
3 | Cc1cc(N=C2NC(=O)S/C2=C\c2ccc(F)cc2)n[nH]1 | 12.1% (inactive)
4 | Fc1ccc(/C=C/c2nc3ccccc3n3c(-c4ccc(Cl)cc4)nnc23)cc1 | 53.3% (inactive)
5 | O=C(CSc1nc2ccccc2c(=O)n1-c1ccc(Cl)cc1)Nc1ccc(-c2nc3ccccc3[nH]2)cc1 | -39.1% (active)
6 | Cc1ccc2c(c1)C(=O)/C(=C/c1ccc([N+](=O)[O-])cc1)S2 | 58.2% (inactive)
7 | C#C[C@]1(O)CC[C@H]2[C@@H]3CC=C4c5sc(Nc6cc(C)cc(C)n6)nc5CC[C@]4(C)[C@H]3CC[C@@]21C | -65.9% (active)
8 | CC(C)(C)c1cc(/C=C2\S/C(=N/c3ncn[nH]3)NC2=O)cc(C(C)(C)C)c1O | 15.1% (inactive)
9 | Cn1cc(-c2nnc(N)nc2-c2c[nH]c3ccc(F)cc23)c2cc(Br)cnc21 | 43.1% (inactive)
10 | CC1(C)CC[C@]2(C(=O)O)CC[C@]3(C)C(=CCC4[C@@]5(C)C[C@@H](O)[C@@H]6OC(c7cccc(F)c7)OC[C@@]6(C)C5CC[C@]43C)C2C1 (stereo not given in full) | 34.2% (inactive)
11 | C#C[C@]1(O)CC[C@H]2[C@@H]3CC=C4c5sc(Nc6ccc(C(F)(F)F)cn6)nc5CC[C@]4(C)[C@H]3CC[C@@]21C | -23.8% (active)
12 | Fc1ccc(-c2csc(Nc3cccc(Nc4nc(-c5ccc(F)cc5)cs4)c3)n2)cc1 | 31.3% (inactive)
13 | O=C(CC(=O)Nc1ccc(Oc2ncnc3scc(Nc4n[nH]c(=S)s4)c23)cc1)Nc1ccc(Br)cc1 | 85.1% (inactive)
14 | COc1ccc2[nH]cc(-c3nc(N)nnc3-c3cn(C)c4ncc(Br)cc34)c2c1 | 3.12% (active)
15 | COc1ccc(Cc2nn(CC(=O)N/N=C/c3ccc(Br)cc3)c(=O)c3c(C)noc23)cc1 | -15.7% (active)
16 | O=[N+]([O-])c1cccc(-c2nnc3c(/C=C/c4ccccc4O)nc4ccccc4n23)c1 | 41.8% (inactive)
17 | Cn1cc(-c2cc3nc(-c4c[nH]c5ccccc45)cc(N)n3n2)c2cc(Cl)ccc21 | -97.7% (active)
18 | O=C(c1ccc(F)cc1)C(c1c[nH]c2ccccc12)c1c[nH]c2ccccc12 | 43.8% (inactive)
19 | CC1(C)CC(=O)C2=C(C1)N(Cc1ccc(C(=O)O)cc1)C1=C(C(=O)CC(C)(C)C1)C2c1ccc(Cl)cc1 | 81.6% (inactive)
20 | COc1ccc(C(=O)COc2ccc(NC(=O)Nc3ccccc3)cc2)cc1 | 80% (inactive)

Row | Compound | growth
21 | O=C(CN1CCN(c2ncnc3c2cnn3-c2ccccc2)CC1)Nc1ccc(Br)cc1 | -77% (active)
22 | Cn1cc(/C=C(/SS/C(=C/c2cn(C)c3cccc(C(=O)O)c23)C(=O)O)C(=O)O)c2c(C(=O)O)cccc21 | 88.1% (inactive)
23 | COc1ccc(C(=O)COc2ccc(NC(=O)Nc3ccc(Cl)c(C(F)(F)F)c3)cc2)cc1 | 33.3% (inactive)
24 | Cc1ccc2c(c1)C(=O)/C(=C/c1c[nH]c3ccccc13)S2 | 40.4% (inactive)
25 | COc1ccc(C2c3sc4ccc(C)cc4c3Oc3nc(N)nc(N)c32)cc1 (stereo not given) | 60.5% (inactive)
26 | Cn1cc(-c2nnc(N)nc2-c2c[nH]c3ccccc23)c2cc(Br)cnc21 | 24.7% (inactive)
27 | COC(=O)CNC(=O)COc1c(OC)c(OC)cc2oc(-c3cccc(C(=O)Nc4ccc(Cl)cc4)c3)cc(=O)c12 | 66.5% (inactive)
28 | O=C(CSc1nc2ccccc2c(=O)n1-c1ccc(Cl)cc1)Nc1ccc(-c2nc3ccc([N+](=O)[O-])cc3[nH]2)cc1 | 74.3% (inactive)
29 | COc1cccc(O)c1/C=C1\SCc2cc3c(OC)cccc3[o+]c21 | 65.5% (inactive)
30 | COc1cccc(C(=O)CSc2nc(-c3ccc(OCc4ccccc4)c(OC)c3)c(C#N)c(=O)[nH]2)c1 | 82.8% (inactive)
31 | CCOC(=O)C1=C(N)N(c2ccc(C)cc2)C2=C(C(=O)CC(C)(C)C2)C1c1ccccc1Br (stereo not given) | 76% (inactive)
32 | COc1ccc(C2c3sc4ccc(C)cc4c3Oc3nc[nH]c(=O)c32)cc1 (stereo not given) | 64.5% (inactive)
33 | O=C(Nc1ccc(OCc2ccc(Cl)cc2)cc1)Nc1ccc(Cl)c(C(F)(F)F)c1 | 6.65% (active)
34 | O=C(CN1CCN(c2ncnc3c2cnn3-c2ccccc2)CC1)Nc1ccc(Cl)cc1 | -60.5% (active)
35 | CCOc1ccc(/C=N/NC(=O)Cn2nc(Cc3ccc(OC)cc3)c3onc(C)c3c2=O)cc1 | 2.46% (active)
36 | Cn1cc(-c2cc(N)n3nc(-c4cn(C)c5ccccc45)cc3n2)c2cc(F)ccc21 | -82.4% (active)
37 | COc1cc2oc(-c3cccc(C(=O)Nc4ccc(Cl)cc4)c3)cc(=O)c2c(OCCNC(=O)[C@@H](N)CO)c1OC | 91.1% (inactive)
38 | C#C[C@]1(O)CC[C@H]2[C@@H]3CC=C4c5sc(Nc6ccc(N(C)C)cc6)nc5CC[C@]4(C)[C@H]3CC[C@@]21C | -45% (active)
39 | Cc1ccc(COc2ccc(NC(=O)Nc3ccc(Cl)c(C(F)(F)F)c3)cc2)cc1 | 63.5% (inactive)
40 | COc1ccc(-n2c(SCC(=O)NNS(=O)(=O)c3ccccc3)nc3ccc(Cl)cc3c2=O)cc1 | 63.5% (inactive)
